Assay results taken from PMC7862700, “An all-to-all approach to the identification of sequence-specific readers for epigenetic DNA modifications on cytosine”.

Tests used:
Test in all cases: DAPPL (digital affinity profiling via proximity ligation, sequencing); 10 mM Tris-HCl pH 7.5, 50 mM NaCl, 1 mM DTT, 4% glycerol, room temperature, 30 min; GST-TFs on glutathione beads, 16-mer random dsDNA library, 0.1% formaldehyde crosslink after washing; high values mean tight binding
Conditions in all cases: protein: recombinant; tags: N-terminal GST; dsDNA, one strand shown
[1] = target: T1, FEV (Homo sapiens, UniProt Q99581 1-238)
T1 sequence: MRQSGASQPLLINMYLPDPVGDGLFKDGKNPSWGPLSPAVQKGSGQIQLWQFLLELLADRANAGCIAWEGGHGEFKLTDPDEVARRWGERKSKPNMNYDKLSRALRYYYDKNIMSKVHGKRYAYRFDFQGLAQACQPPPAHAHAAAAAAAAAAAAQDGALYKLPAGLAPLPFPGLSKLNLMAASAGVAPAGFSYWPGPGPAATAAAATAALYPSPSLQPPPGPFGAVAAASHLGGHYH
How it was run: (§1)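 Beads coated with glutathione captured GST-fused human transcription factors that had been expressed in yeast, and the factors were then given DNA barcodes and pooled with a tag-only sample. The pools were incubated with 200 nmole of a random double-stranded 16-mer DNA library in Tris/NaCl/DTT/glycerol buffer for 30 min at room temperature, washed, crosslinked with 0.1% formaldehyde and proximity-ligated with BsaI/T4 ligase at 37 °C for 1 h. PCR amplification and Illumina NextSeq500 sequencing came last. Binding signal is each hexamer's read frequency for a factor divided by its frequency for the tag-only sample.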

[2] = target: ETV5 (Homo sapiens, UniProt P41161 1-510)
How it was run: as §1

[3] = target: T2, SPIC (Homo sapiens, UniProt Q8N5J4 1-248)
T2 sequence: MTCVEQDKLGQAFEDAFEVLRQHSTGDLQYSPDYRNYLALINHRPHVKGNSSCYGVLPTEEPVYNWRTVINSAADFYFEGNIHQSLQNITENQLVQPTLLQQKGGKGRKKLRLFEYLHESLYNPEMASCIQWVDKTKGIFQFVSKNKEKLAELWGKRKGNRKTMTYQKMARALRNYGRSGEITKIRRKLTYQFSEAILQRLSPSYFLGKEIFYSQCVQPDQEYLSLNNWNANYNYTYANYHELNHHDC
How it was run: as §1

[4] = target: ELF4 (Homo sapiens, UniProt Q99607 1-663)
How it was run: as §1

[5] = target: T3, ELK4 (Homo sapiens, UniProt P28324-2 1-405)
T3 sequence: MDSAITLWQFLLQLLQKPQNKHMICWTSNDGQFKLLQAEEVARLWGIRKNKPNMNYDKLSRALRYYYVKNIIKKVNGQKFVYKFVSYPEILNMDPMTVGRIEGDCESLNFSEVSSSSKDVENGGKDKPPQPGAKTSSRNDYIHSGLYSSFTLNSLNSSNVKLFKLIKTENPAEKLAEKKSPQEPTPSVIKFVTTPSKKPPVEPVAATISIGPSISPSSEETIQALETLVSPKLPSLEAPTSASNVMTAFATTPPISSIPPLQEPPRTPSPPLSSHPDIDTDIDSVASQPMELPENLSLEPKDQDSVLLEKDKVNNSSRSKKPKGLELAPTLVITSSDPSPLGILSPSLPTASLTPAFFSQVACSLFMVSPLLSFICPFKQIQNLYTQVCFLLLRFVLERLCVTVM
How it was run: as §1

[6] = target: T4, ETV2 (Homo sapiens, UniProt O00321 1-342)
T4 sequence: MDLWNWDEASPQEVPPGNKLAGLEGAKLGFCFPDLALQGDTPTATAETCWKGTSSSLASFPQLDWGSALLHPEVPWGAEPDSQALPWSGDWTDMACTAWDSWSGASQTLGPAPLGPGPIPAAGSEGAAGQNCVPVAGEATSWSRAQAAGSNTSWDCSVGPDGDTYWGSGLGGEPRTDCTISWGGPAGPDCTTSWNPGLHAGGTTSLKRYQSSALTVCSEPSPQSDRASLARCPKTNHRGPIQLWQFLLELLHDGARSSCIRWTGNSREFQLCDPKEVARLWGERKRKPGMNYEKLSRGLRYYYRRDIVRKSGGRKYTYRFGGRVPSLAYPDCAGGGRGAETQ
How it was run: as §1

[7] = target: T5, ELF3 (Homo sapiens, UniProt P78545 1-371)
T5 sequence: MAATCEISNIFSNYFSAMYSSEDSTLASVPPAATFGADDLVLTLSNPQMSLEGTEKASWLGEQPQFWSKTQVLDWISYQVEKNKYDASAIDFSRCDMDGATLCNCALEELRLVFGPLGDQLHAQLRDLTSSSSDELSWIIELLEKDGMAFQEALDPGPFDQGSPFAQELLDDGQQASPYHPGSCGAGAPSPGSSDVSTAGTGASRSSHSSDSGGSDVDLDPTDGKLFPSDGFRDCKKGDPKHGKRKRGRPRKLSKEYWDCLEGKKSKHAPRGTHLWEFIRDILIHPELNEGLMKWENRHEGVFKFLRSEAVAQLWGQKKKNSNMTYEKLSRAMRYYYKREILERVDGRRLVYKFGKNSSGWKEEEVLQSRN
How it was run: as §1

[8] = target: ETV1 (Homo sapiens, UniProt P50549 1-477)
How it was run: as §1

[9] = target: T6, ERF (Homo sapiens, UniProt P50548 1-548)
T6 sequence: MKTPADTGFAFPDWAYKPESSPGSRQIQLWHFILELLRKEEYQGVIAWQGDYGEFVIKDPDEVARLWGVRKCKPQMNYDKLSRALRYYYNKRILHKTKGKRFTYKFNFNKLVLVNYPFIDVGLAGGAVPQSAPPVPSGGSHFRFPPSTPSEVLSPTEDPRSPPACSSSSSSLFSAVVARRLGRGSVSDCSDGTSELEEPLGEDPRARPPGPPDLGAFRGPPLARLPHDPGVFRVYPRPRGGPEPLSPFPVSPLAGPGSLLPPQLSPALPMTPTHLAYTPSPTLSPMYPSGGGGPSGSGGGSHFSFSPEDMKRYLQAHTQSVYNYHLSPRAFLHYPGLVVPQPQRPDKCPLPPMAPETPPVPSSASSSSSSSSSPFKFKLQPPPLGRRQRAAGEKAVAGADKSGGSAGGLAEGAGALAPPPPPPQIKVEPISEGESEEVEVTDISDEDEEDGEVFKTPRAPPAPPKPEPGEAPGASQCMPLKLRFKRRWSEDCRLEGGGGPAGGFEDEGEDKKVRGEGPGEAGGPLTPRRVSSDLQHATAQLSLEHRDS
How it was run: as §1

[10] = target: T7, ETV3L (Homo sapiens, UniProt Q6ZN32 1-361)
T7 sequence: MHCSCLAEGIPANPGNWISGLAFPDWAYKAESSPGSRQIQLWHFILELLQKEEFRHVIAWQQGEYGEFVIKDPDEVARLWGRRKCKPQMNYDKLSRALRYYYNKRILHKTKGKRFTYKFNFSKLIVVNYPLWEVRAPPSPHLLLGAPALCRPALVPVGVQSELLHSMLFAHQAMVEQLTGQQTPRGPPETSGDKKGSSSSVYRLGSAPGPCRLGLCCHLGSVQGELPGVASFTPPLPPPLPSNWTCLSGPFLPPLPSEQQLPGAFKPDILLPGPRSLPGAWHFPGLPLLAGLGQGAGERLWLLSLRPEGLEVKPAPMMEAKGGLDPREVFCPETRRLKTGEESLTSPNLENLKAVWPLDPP
How it was run: as §1

[11] = target: T8, ETS2 (Homo sapiens, UniProt P15036 1-469)
T8 sequence: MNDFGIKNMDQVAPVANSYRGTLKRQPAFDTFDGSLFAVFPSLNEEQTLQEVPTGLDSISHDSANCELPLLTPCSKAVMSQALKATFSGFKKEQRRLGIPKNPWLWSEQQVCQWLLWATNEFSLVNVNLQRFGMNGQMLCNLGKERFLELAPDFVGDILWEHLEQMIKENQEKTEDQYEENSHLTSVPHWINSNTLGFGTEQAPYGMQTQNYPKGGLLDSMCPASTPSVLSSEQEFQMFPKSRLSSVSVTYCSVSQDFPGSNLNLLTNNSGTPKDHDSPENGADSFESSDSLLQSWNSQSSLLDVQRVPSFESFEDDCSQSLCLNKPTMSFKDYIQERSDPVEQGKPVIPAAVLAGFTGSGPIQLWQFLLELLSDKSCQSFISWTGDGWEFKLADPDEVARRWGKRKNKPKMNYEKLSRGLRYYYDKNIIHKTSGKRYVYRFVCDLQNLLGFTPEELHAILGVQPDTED
How it was run: as §1

[12] = target: T9, SPDEF (Homo sapiens, UniProt O95238 1-335)
T9 sequence: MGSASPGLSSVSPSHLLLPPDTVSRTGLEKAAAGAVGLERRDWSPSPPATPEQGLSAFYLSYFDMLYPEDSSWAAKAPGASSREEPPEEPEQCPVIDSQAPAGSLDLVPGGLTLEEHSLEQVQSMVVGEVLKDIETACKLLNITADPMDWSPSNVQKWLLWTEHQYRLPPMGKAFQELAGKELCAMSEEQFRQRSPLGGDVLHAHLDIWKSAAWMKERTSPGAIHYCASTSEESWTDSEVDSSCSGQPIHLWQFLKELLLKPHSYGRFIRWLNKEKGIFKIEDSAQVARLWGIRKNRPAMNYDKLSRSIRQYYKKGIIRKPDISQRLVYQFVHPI
How it was run: as §1

[13] = target: T10, ETV7 (Homo sapiens, UniProt Q9Y603 1-341)
T10 sequence: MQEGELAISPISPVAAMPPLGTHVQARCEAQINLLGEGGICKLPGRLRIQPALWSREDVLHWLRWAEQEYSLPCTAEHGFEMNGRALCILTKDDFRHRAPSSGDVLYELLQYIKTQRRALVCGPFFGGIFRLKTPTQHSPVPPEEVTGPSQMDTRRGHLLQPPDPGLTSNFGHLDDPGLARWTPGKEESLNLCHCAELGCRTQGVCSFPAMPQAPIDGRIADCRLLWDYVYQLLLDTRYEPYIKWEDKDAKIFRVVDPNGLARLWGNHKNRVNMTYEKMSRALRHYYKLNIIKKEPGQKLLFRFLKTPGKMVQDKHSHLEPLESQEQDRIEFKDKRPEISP
How it was run: as §1

[14] = target: T11, ELF5 (Homo sapiens, UniProt Q9UKW6-2 1-255)
T11 sequence: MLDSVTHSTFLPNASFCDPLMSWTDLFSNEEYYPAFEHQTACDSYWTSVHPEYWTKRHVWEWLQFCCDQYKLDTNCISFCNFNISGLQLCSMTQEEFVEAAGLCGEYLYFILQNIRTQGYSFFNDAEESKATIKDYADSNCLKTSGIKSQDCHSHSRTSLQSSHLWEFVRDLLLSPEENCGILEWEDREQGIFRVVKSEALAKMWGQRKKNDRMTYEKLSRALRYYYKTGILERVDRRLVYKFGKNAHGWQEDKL
How it was run: as §1

[15] = target: T12, ETV3 (Homo sapiens, UniProt P41162-2 1-143)
T12 sequence: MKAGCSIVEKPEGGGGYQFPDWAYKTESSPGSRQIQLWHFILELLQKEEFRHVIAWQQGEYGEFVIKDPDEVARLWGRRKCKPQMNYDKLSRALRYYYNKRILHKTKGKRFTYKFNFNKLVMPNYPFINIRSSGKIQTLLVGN
How it was run: as §1

[16] = target: ETV6 (Homo sapiens, UniProt P41212 1-452)
How it was run: as §1

ETV5, sequence (P41161 whole entry): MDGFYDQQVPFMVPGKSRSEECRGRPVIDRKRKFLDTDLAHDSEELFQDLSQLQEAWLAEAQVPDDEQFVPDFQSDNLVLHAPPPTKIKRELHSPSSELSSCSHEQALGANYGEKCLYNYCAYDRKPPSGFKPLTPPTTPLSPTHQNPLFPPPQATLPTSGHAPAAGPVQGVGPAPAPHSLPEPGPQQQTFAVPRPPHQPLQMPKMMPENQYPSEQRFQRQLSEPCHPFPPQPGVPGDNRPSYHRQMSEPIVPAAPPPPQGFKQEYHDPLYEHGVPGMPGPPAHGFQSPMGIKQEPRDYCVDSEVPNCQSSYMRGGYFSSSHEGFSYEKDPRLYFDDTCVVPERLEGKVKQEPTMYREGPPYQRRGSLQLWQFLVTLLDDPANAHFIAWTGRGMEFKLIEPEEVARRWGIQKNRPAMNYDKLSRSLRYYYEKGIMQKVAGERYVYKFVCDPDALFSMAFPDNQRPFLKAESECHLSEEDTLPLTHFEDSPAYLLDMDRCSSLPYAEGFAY
ELF4, sequence (Q99607 whole entry): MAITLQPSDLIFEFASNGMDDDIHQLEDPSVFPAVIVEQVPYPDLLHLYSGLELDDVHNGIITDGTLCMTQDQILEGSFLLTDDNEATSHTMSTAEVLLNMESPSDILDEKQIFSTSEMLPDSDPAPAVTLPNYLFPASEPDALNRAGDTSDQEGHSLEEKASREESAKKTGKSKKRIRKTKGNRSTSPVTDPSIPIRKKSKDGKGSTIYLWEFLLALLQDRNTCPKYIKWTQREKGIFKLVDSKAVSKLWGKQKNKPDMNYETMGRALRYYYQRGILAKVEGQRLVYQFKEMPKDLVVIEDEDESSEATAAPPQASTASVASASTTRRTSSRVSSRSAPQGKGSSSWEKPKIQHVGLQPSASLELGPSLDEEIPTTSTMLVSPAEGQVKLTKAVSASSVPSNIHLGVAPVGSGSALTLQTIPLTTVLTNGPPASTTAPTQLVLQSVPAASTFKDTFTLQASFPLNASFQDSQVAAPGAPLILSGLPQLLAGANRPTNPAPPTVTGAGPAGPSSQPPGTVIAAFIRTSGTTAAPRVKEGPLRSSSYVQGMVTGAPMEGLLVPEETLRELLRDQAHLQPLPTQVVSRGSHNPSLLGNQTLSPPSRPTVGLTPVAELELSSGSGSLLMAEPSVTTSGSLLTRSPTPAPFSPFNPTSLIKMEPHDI
ETV1, sequence (P50549 whole entry): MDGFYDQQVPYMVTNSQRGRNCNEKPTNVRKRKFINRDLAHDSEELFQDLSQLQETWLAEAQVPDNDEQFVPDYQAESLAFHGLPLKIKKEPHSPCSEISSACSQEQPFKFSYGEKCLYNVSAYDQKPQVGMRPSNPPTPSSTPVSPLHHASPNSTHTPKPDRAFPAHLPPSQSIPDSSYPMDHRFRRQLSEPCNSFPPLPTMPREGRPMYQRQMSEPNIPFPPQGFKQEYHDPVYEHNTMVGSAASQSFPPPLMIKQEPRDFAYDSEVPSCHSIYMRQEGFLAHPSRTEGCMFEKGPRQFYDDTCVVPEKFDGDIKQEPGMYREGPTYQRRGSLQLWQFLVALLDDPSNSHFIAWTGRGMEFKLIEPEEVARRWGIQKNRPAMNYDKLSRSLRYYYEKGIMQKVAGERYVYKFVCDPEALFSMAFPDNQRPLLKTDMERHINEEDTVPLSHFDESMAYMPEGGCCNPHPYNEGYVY
ETV6, sequence (P41212 whole entry): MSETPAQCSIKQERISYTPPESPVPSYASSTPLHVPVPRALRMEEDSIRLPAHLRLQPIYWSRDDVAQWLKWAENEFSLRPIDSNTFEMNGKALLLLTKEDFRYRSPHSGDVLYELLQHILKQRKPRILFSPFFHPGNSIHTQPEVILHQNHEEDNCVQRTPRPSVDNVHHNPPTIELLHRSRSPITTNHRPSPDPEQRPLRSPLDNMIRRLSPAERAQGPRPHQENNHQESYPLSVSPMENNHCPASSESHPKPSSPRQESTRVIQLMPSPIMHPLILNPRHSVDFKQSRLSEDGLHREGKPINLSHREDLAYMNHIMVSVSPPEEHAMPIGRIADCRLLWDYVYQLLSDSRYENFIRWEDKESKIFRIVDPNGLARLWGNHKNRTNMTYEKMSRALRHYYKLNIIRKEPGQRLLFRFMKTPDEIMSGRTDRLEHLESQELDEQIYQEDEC

Sequence | binding signal [1] | binding signal [2] | binding signal [3] | binding signal [4] | binding signal [5] | binding signal [6] | binding signal [7] | binding signal [8] | binding signal [9] | binding signal [10] | binding signal [11] | binding signal [12] | binding signal [13] | binding signal [14] | binding signal [15] | binding signal [16]
CCGGTA | 1.81 fold enrichment (6-mer frequency, TF over GST control) | 1.59 fold enrichment (6-mer frequency, TF over GST control) | 1.69 fold enrichment (6-mer frequency, TF over GST control) | 1.45 fold enrichment (6-mer frequency, TF over GST control) | 1.41 fold enrichment (6-mer frequency, TF over GST control) | 1.52 fold enrichment (6-mer frequency, TF over GST control) | 1.6 fold enrichment (6-mer frequency, TF over GST control) | 1.59 fold enrichment (6-mer frequency, TF over GST control) | 1.4 fold enrichment (6-mer frequency, TF over GST control) | 1.46 fold enrichment (6-mer frequency, TF over GST control) | 1.54 fold enrichment (6-mer frequency, TF over GST control) | 1.96 fold enrichment (6-mer frequency, TF over GST control) | 1.35 fold enrichment (6-mer frequency, TF over GST control) | 1.83 fold enrichment (6-mer frequency, TF over GST control) | 1.68 fold enrichment (6-mer frequency, TF over GST control) | 1.65 fold enrichment (6-mer frequency, TF over GST control)
ACTACA | 1.17 fold enrichment (6-mer frequency, TF over GST control) | 1.24 fold enrichment (6-mer frequency, TF over GST control) | 1.06 fold enrichment (6-mer frequency, TF over GST control) | 1.16 fold enrichment (6-mer frequency, TF over GST control) | 1.07 fold enrichment (6-mer frequency, TF over GST control) | 1.11 fold enrichment (6-mer frequency, TF over GST control) | 1.04 fold enrichment (6-mer frequency, TF over GST control) | 1.22 fold enrichment (6-mer frequency, TF over GST control) | 1.13 fold enrichment (6-mer frequency, TF over GST control) | 1.22 fold enrichment (6-mer frequency, TF over GST control) | 1.15 fold enrichment (6-mer frequency, TF over GST control) | 1.28 fold enrichment (6-mer frequency, TF over GST control) | 1.11 fold enrichment (6-mer frequency, TF over GST control) | 1.24 fold enrichment (6-mer frequency, TF over GST control) | 1.19 fold enrichment (6-mer frequency, TF over GST control) | 1.19 fold enrichment (6-mer frequency, TF over GST control)
